The results in this text go back to PubChem BioAssay.

Broadly, the inhibition is the relative decrease from the control value, in per cent.

The nature of assay [1]: antimalarial activity against Dd2 strain (AID 2302;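 active = growth inhibition above 50% at the single 2 µM test dose, taken to imply half-maximal potency below 2 µM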;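 note: 0% = DMSO untreated growth and 100% = chloroquine plus artemisinin killed control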). The note with it: P. falciparum Dd2 in RBCs, LDH growth readout, 72 h; at 2 µM; stronger effect = higher value.
Assay [2] can be described thus: HepG2 cytotoxicity, primary screen, cytotoxicity control for P. falciparum antimalarial project, cell-based, ATP luminescence (AID 2303;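 active = inhibition above 50%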;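 note: 0% = DMSO wells and 100% = digitonin-killed cells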). The note with it: HepG2 viability, 24-48 h, at 10 µM, stronger effect = higher value.
For assay [3], the target named is L-lactate dehydrogenase (Plasmodium falciparum (isolate CDC / Honduras)) (UniProt Q27743). Nature of the assay: PfLDH activity inhibition – cell lysate, 3D7 strain, counter-screen for P. falciparum growth inhibition project (AID 2304).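 Note: 0% = vehicle and 100% = reference inhibitor.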 Conditions: P. falciparum 3D7 crude extract, LDH APAD/NBT absorbance; at 2 µM; stronger effect = higher value. (In general: Counterscreens check selectivity or assay interference.)
Chain of L-lactate dehydrogenase (Plasmodium falciparum (isolate CDC / Honduras)) (Q27743 whole entry, looked up): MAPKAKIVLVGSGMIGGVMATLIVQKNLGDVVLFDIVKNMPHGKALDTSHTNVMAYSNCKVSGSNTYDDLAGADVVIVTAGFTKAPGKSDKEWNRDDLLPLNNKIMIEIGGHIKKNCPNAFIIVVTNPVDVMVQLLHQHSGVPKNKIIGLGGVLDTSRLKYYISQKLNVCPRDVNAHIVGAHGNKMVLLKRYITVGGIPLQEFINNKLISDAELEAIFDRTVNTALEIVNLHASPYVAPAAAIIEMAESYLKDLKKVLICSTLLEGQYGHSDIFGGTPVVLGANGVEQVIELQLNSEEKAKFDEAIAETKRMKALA

Assay [4] is described as follows: inhibition of 3D7 malaria parasite growth – strain 3D7 (AID 2306).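 Note: 0% = DMSO wells and 100% = chloroquine plus artemisinin control wells.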 The note with it: P. falciparum 3D7 erythrocytic growth, LDH absorbance, 72 h; at 2 µM; stronger effect = higher value.
Assay [5] concerns the target Calcium-dependent protein kinase 1 (Plasmodium falciparum (isolate 3D7)) (UniProt P62344). Nature of the assay: PfCDPK1 kinase inhibitors, biochemical, TCAMS library (AID 1159585; cut-off not given, nearly all actives have IC50 up to about 0.98 µM;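 note: inhibitors leave more ATP so luminescence rises with inhibition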). Conditions: recombinant PfCDPK1, Kinase-Glo ATP depletion luminescence. A general note: Kinase-Glo reads ATP consumption through a luciferase reaction.
The target in assay [6] is Plasmodium falciparum protein kinase 6 (PK6, PF3D7_1337100) (UniProt Q8IDW1). The experiment in a line: PfPK6 kinase inhibitors, biochemical, TCAMS library (AID 1159586). The note with it: recombinant PfPK6, Kinase-Glo ATP depletion luminescence.
Chain of Plasmodium falciparum protein kinase 6 (PK6, PF3D7_1337100) (Q8IDW1 1-305): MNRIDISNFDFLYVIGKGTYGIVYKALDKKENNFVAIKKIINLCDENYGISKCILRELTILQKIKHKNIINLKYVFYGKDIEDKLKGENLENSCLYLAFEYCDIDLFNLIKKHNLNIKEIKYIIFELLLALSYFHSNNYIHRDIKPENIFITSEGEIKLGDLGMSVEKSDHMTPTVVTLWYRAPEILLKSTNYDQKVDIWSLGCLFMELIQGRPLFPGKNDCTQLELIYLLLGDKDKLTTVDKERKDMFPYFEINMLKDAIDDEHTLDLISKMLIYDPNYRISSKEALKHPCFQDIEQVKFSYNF
Assay [7] deals with Protein kinase 7 (PK7), Plasmodium falciparum 3D7 (PF3D7_0213400) (UniProt Q7YTF7). Nature of the assay: inhibition of Plasmodium PK7 catalytic activity – biochemical, TCAMS antimalarial set, Kinase-Glo luminescence (AID 1159587). Conditions: recombinant PfPK7, Kinase-Glo ATP depletion luminescence.
Chain of Protein kinase 7 (PK7), Plasmodium falciparum 3D7 (PF3D7_0213400) (Q7YTF7 1-343): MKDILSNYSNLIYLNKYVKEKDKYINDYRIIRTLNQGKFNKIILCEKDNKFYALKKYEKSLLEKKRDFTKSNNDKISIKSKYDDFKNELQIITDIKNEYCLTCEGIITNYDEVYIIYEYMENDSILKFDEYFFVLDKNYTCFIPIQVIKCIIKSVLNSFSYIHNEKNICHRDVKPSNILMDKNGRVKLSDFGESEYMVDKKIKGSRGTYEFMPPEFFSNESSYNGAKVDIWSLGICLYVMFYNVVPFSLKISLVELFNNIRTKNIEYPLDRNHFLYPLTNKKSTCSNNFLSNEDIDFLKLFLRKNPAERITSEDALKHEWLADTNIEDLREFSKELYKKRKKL
In assay [8] the target is Calcium-dependent protein kinase 4 (Plasmodium falciparum (isolate 3D7)) (UniProt Q8IBS5). The experiment in a line: PfCDPK4 kinase inhibitors, biochemical, TCAMS library (AID 1159588; cut-off not given, nearly all actives have IC50 up to about 0.91 µM). The note with it: recombinant PfCDPK4, Kinase-Glo ATP depletion luminescence.
Chain of Calcium-dependent protein kinase 4 (Plasmodium falciparum (isolate 3D7)) (Q8IBS5 whole entry, looked up): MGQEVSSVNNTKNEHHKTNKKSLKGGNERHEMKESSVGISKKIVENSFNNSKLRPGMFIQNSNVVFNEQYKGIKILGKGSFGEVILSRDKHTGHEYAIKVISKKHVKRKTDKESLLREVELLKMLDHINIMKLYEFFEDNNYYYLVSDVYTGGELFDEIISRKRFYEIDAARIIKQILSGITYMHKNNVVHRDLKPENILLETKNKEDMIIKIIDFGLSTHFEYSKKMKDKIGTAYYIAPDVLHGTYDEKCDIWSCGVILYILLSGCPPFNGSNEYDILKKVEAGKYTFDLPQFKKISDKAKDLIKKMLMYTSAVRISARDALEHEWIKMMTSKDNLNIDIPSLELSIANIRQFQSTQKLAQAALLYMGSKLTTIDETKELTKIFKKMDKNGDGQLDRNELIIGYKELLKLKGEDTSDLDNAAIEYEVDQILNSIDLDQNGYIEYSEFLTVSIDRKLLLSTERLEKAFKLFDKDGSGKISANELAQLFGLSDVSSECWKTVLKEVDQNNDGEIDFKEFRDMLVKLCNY

The structures appear in SMILES notation. Unmarked numbers belong to inactive results. For some of these results: Entries with a potency or affinity are not part of this list. Activity calls are given as the source filed them. Unless noted, the rule behind the calls is not given here.

Chain of Calcium-dependent protein kinase 1 (Plasmodium falciparum (isolate 3D7)) (P62344 whole entry, looked up): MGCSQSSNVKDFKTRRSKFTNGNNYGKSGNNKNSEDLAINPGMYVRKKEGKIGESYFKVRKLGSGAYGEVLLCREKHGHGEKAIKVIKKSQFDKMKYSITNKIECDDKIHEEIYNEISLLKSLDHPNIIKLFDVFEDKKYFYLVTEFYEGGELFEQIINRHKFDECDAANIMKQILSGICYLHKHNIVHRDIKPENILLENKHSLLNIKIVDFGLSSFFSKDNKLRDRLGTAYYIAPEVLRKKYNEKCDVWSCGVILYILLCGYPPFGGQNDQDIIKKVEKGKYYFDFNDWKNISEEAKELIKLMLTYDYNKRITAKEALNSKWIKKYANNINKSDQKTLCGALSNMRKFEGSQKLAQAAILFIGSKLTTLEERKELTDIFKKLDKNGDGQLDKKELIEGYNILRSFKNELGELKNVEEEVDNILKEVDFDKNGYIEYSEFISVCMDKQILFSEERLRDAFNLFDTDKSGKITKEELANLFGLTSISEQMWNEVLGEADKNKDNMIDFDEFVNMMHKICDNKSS

On to `CCc1ccc(NC(=O)C=NN=C(N)N)cc1`, for which the values for the growth inhibition in assay [1] and in assay [4] were 3% and 100% (active), respectively. For the same molecule, the inhibition in assay [2] is 13%; in assay [3] it was -2%. Also, the result in assay [5], in assay [6], in assay [7] and in assay [8] was inactive.
Turning to `COc1cccc(C(=O)Nc2ccc(Nc3nc(C)cc(N(C)C)n3)cc2)c1OC`, the growth inhibition in assay [1] is 9%; in assay [4], 90% (active). The inhibition in assay [2] was -10%; in assay [3] it was -3%. Moreover, the outcome in assay [5], in assay [6], in assay [7] and in assay [8] was inactive.
For the molecule `CN(C)CCCN1C(=O)c2[nH]nc(-c3ccc(Cl)cc3O)c2C1c1ccc(Cl)cc1` (stereo not given), the growth inhibition in assay [1] was 15%; in assay [4], 99% (active). In addition, the inhibition in assay [2] was 57% (active); in assay [3], 4%. In addition, the result in assay [5], in assay [6], in assay [7] and in assay [8] was inactive.
Take `Cc1ccc(C2CCN(CCCCNC(=O)c3ccc(NC(=O)c4ccc(Cl)cc4)cc3)CC2)c(OCC(F)(F)F)c1`: the growth inhibition in assay [1] was 84% (active); in assay [4], 99% (active). In addition, the figures for the inhibition in assay [2] and in assay [3] were 32% and -4%, respectively. Also, the result in assay [5], in assay [6], in assay [7] and in assay [8] was inactive.
Consider `O=C(/C=C/c1ccc(Cl)c(Cl)c1)NCCCCCN1CCCN(C(=O)Nc2ccc(C(F)(F)F)cc2)CC1`, for which the growth inhibition in assay [1] is 7%; in assay [4], 102% (active). Also, the inhibition in assay [2] is 31%; in assay [3], 3%. The result in assay [5], in assay [6], in assay [7] and in assay [8] was inactive.
With `O=C(NCCCNc1ccnc2cc(Cl)ccc12)c1ccccc1F`, the growth inhibition in assay [1] is 97% (active); in assay [4], 100% (active). The figures for the inhibition in assay [2] and in assay [3] were 18% and 3%, respectively. In addition, the outcome in assay [5], in assay [6], in assay [7] and in assay [8] was inactive.
As to `O=C(Nc1cccc(-c2ccc(CN3CCCC3)cc2)c1)c1ccc(F)cc1`, the growth inhibition in assay [1] is 9%; in assay [4], 92% (active). Also, the inhibition in assay [2] is 23%; in assay [3], 4%. In addition, the result in assay [5], in assay [6], in assay [7] and in assay [8] was inactive.
With `CC1(C)N=C(N)N=C(N)N1OCCCO`, the figures for the growth inhibition in assay [1] and in assay [4] were -1% and 96% (active), respectively. Also, the results for the inhibition in assay [2] and in assay [3] were 27% and -2%, respectively. For the same molecule, the outcome in assay [5], in assay [6], in assay [7] and in assay [8] was inactive.
Turning to `CCOC(=O)N(C)/N=C/[C@H](CCc1ccccc1)NC(=O)[C@H](CC(C)C)NC(=O)c1cc2cccc(OC)c2o1`, the growth inhibition was 70% (active) in assay [1] and 86% (active) in assay [4]. For the same molecule, the inhibition is 2% in assay [2] and 1% in assay [3]. Besides, the result in assay [5], in assay [6], in assay [7] and in assay [8] was inactive.
Take `Cc1cccc2[nH]c(-c3ccc(-c4ccc(C(=O)NCCN5CCCC5)cc4)cc3)nc12`: the figures for the growth inhibition in assay [1] and in assay [4] were 77% (active) and 101% (active), respectively. Further, the inhibition in assay [2] is 25%; in assay [3], 3%. Besides, the result in assay [5], in assay [6], in assay [7] and in assay [8] was inactive.
Consider `COc1cc2nc(C)nc(Nc3cccc(Br)c3)c2cc1OC`, for which the growth inhibition in assay [1] was 82% (active); in assay [4], 101% (active). Further, the inhibition in assay [2] was 0%; in assay [3] it was -8%. The outcome in assay [5], in assay [6], in assay [7] and in assay [8] was inactive.
Consider `CC(C)CNC(=O)CN1C(=O)C(c2ccccc2)(c2ccccc2)N=C1N`, for which the growth inhibition in assay [1] is 46%; in assay [4], 94% (active). Moreover, the inhibition in assay [2] is 15%; in assay [3], -1%. In addition, the result in assay [5], in assay [6], in assay [7] and in assay [8] was inactive.
`COc1ccc2nccc([C@@H](O)CN3CCC(NCc4cc5oc(=O)[nH]c5cc4Cl)CC3)c2c1`: the growth inhibition in assay [1] is 91% (active); in assay [4] it was 101% (active). Further, the inhibition is 1% in assay [2] and -2% in assay [3]. Further, the result in assay [5], in assay [6], in assay [7] and in assay [8] was inactive.
Take `O=C(/C=C/c1ccc(-c2nc3cc(F)c(F)cc3[nH]2)cc1)NCc1ccc(Cl)c(Cl)c1`: the figures for the growth inhibition in assay [1] and in assay [4] were 24% and 100% (active), respectively. The figures for the inhibition in assay [2] and in assay [3] were 14% and 4%, respectively. For the same molecule, the result in assay [5], in assay [6], in assay [7] and in assay [8] was inactive.
As for `O=C(NCc1ccc(F)cc1)c1ccc(N2CCN(c3ccncc3)CC2)cn1`, the growth inhibition was 81% (active) in assay [1] and 98% (active) in assay [4]. In addition, the values for the inhibition in assay [2] and in assay [3] were 7% and -2%, respectively. For the same molecule, the result in assay [5], in assay [6], in assay [7] and in assay [8] was inactive.
For `COc1ccc(CNC2CCN(C)CC2)cc1-c1ccc(S(=O)(=O)NCCN2CCCC2)s1`, the growth inhibition in assay [1] was 1%; in assay [4] it was 90% (active). For the same molecule, the inhibition in assay [2] was 2%; in assay [3], -2%. In addition, the result in assay [5], in assay [6], in assay [7] and in assay [8] was inactive.
`Cc1cccc(-c2cc3cc(Nc4ccnc5cc(-c6nccs6)ccc45)ccc3[nH]2)c1`: the figures for the growth inhibition in assay [1] and in assay [4] were 100% (active) and 101% (active), respectively. In addition, the results for the inhibition in assay [2] and in assay [3] were 0% and 1%, respectively. The outcome in assay [5], in assay [6], in assay [7] and in assay [8] was inactive.
As for `N#Cc1cccc(C(=O)Nc2cccc(-c3ccc(CN4CCC(O)CC4)cc3)c2)c1`, the results for the growth inhibition in assay [1] and in assay [4] were 2% and 86% (active), respectively. The inhibition in assay [2] was 15%; in assay [3] it was 1%. The result in assay [5], in assay [6], in assay [7] and in assay [8] was inactive.
As for `c1ccc2[nH]c(-c3ccc(-c4ccc(CN5CCN(CCN6CCOCC6)CC5)cc4)s3)nc2c1`, the growth inhibition in assay [1] and in assay [4] was 100% (active) in each case. The inhibition in assay [2] is 39%; in assay [3] it was -2%. Further, the outcome in assay [5], in assay [6], in assay [7] and in assay [8] was inactive.
As to `CCc1cn2c3c(cc(C(=O)N[C@@H](Cc4ccccc4)[C@H](O)CNCc4ccccc4C)cc13)N(C)S(=O)(=O)CC2`, the growth inhibition in assay [1] and in assay [4] was 98% (active) in each case. Also, the values for the inhibition in assay [2] and in assay [3] were 3% and 5%, respectively. The outcome in assay [5], in assay [6], in assay [7] and in assay [8] was inactive.
